Data: PubChem BioAssay AID493168 (National Center for Advancing Translational Sciences (NCATS), 2011)
Inconclusive results are not listed. Activity calls are given as the source filed them. The call rests on the fitted dose curve; in most records, active means well fitted inhibition curve with a large enough effect; inconclusive means small, poorly fitted or top-dose-only effect, or effect the other way; inactive means flat fitted curve, though single readings scatter.

Target: Ubiquitin carboxyl-terminal hydrolase 2 (Homo sapiens) (UniProt O75604)
Sequence (O75604 whole entry, looked up): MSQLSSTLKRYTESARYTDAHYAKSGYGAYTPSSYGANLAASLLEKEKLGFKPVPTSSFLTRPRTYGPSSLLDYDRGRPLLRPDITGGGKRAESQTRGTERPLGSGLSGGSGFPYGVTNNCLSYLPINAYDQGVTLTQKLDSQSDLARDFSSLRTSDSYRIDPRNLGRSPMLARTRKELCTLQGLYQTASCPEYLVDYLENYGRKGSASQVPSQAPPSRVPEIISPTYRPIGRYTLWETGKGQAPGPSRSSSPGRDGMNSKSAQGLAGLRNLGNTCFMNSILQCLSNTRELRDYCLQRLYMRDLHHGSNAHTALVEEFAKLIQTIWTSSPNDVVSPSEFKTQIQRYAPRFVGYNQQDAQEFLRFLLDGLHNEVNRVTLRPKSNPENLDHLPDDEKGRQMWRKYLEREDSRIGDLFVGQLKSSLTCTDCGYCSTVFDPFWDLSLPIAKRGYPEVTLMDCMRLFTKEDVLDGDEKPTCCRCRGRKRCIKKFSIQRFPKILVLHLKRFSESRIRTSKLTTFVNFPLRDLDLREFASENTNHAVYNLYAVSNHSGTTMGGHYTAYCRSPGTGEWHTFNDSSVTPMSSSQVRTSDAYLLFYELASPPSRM
Assay: Confirmation Assay for Inhibitors of Ubiquitin-specific Protease USP2a Using CHOP2 as the Reporter; further: nearly all actives have a fitted effect of over 55% in size;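 on activity change, negative = inhibition: plate controls were DMSO wells for no effect and full inhibition by NEM control for full effect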
Conditions: USP2 core, Ub-CHOP2 coupled reporter fluorescence; series mostly up to 38.3 µM; activity change, negative = inhibition: at the top concentration
How it was run: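 Ub-CHOP2 cleavage coupled to reporter activation was read by fluorescence after 60 min at RT, with 25 nM final Ub-CHOP2 and substrate. Enzyme (10 nM final USP2 core) first sat 30 min with compound; data were normalized to NEM and fitted to concentration-response curves.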
Potency means the concentration at half of the fitted maximal effect.

Activity change, negative = inhibition, inactive:
Cc1cc(NC(=O)CN2C(=O)NC3(CCCCC3C)C2=O)no1 (stereo not drawn) -0.642%, C=CC[C@H](CC(=O)N[C@H](CO)Cc1ccccc1)C(=O)N[C@H](COC(=O)[C@@H](CC=C)CC(=O)OC(C)(C)C)Cc1c[nH]c2ccccc12 -0.7%, COc1ccc(C(=O)COC(=O)c2ccccc2O)c(OC)c1 -16.9%, CCOC(=O)C(=O)Nc1nc(-c2ccc3c(c2)CCN3C(=O)C2CC2)c(C)s1 -0.268%, CC(=O)c1ccc(NC(=O)CC(NCCC2=CCCCC2)C(=O)O)cc1 (stereo not drawn) -0.641%, CCN(CC)CCNc1nc(-c2ccccc2)c2c(c1C#N)CC(C)(C)OC2 -2.42%, Cc1ccc(C)n1-c1cc(S(=O)(=O)N2CCOCC2)ccc1N1CCCC1 -0.614%, CCCc1cc(=O)oc2cc(C)c(CN3CCCC3)c(O)c12 -1.5%, Cc1c(C(=O)NCc2c(F)cc(F)cc2F)oc2ccc(S(=O)(=O)N3CCOCC3)cc12 -1.34%, Nc1ccc(C2=Nc3cccc4cccc(c34)N2)cc1 -0.428%, Cc1ccc2nc(NCCCNC(=O)c3cnccn3)c(C#N)cc2c1 2.19%, C(=N\N(c1ccccc1)c1ccccc1)/c1ccccn1 3.64%, O=C(Nc1ccc(N2CCCC2)cc1)c1cccc(-c2cc3ccccc3oc2=O)c1 -0.397%, COC(=O)CC1Oc2ccc(C)cc2NC1=O (stereo not drawn) 5.71%, O=C(CC1Oc2ccccc2NC1=O)NCc1ccc(Cl)cc1 (stereo not drawn) -0.66%, O=S(=O)(c1ccccc1)N(CC1CO1)c1cc(Cl)ccc1Cl (stereo not drawn) -2.76%, CCCn1c(C)cc(C)c(C#N)c1=O 7.38%, COc1ccc(-c2nnn(CC(=O)N3CCOCC3)n2)cc1 5.99%, O=C(CSc1nc2ccccc2[nH]1)Nc1ccc2c(c1)OCCO2 -2.85%, COc1cc2c(C(=O)N3CCN(c4cccc(Cl)c4)CC3)cn(CC(C)C)c(=O)c2cc1OC -2.06%, CCOc1ccc(Cn2nnc(C(=O)NCc3ccccc3)c2N)cc1 -2.45%

Potency, active:
Cc1ccc(S(=O)(=O)N2[C@@H](c3ccc(C(C)(C)C)cc3)C(C(=O)O)=CC[C@H]2c2ccc(Cl)cc2)cc1 14.7 µM, C#CCOCCOCCOCCNc1nc(N2CCN(C(=O)CCCCCCCCCCNC(=O)[C@@H](CCSC)n3cc(CCO)nn3)CC2)nc(N2CCN(C(=O)CCCCCCCCCCNC(=O)[C@H](CCCN=C(N)N)n3cc(C[C@@H](C)CC)nn3)CC2)n1 13.1 µM
